Screens deposited in PubChem by National Center for Advancing Translational Sciences (NCATS).
DT40 TDP1 no CPT – qHTS for Inhibitors of human tyrosyl-DNA phosphodiesterase 1 (TDP1): qHTS in cells in absence of CPT; Potency, µM (titrated, usually from 46.2 µM), usual class: inhibitors; AID 686978, 2013; DT40 Tdp1-/- hTDP1 cells, no CPT, ATP luminescence, 48 h; 420,000 compounds, 15% hits; further: nearly all actives have a fitted effect of over 55% in size
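Chicken DT40 Tdp1-/- cells stably complemented with human TDP1 were seeded at 400 cells/well with DMSO in place of 20 nM camptothecin. After compound pinning, cells grew at least 48 hr at 37 °C; viability read by CellTiter-Glo luminescence.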
HT1080 IDH1KD tx – kills HT-1080 cells with IDH1 knockdown; HT-1080 IDH1 knockdown viability, ATP luminescence, 48 h; AID 686971; 360,000 compounds, 2% hits; Potency, µM (top dose mostly 46.1 µM), actives largely listed as cytotoxic
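Knockdown cells (IDH1KD HT-1080) received compounds 2 h after plating at 750 cells/well and were kept 48 h at 37 °C in 5% FBS RPMI. A CellTiter-Glo luminescence read gave % activity for curve fitting.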
HT1080NT lethal – kills 2HG-producing HT-1080-NT fibrosarcoma cells; HT-1080-NT fibrosarcoma viability, CellTiter-Glo ATP luminescence, 48 h; AID 686970; Potency, µM (top dose mostly 46.1 µM), most hits filed as cytotoxic; 360,000 compounds, 1.6% hits;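 further: NT is the 2HG producing partner of a matched IDH1 knockdown line; nearly all actives have a fitted effect of over 55% in size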
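Read-out is CellTiter-Glo luminescence after 10 minutes at room temperature, following 48 hours' compound treatment of HT-1080-NT cells (750 cells/well, RPMI, 5% FBS, 37 degrees C).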
TDP1 cell CPT – DT40-hTDP1 cell growth loss with CPT; chicken DT40 Tdp1-/-;hTDP1 cells + 20 nM CPT, ATP luminescence, 48 h; Potency, µM (highest dose often 46.2 µM), actives largely listed as inhibitors; AID 686979; 420,000 compounds, 12% hits; further: nearly all actives have a fitted effect of over 55% in size
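Chicken DT40 Tdp1-/- cells stably complemented with human TDP1 were seeded at 400 cells/well in medium containing 20 nM camptothecin, exposed to pin-transferred compounds, and grown at 37 °C for at least 48 hr. Viability was read as ATP luminescence.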
KB-V1 MDR tox – kills drug-selected multidrug resistant KB-V1 cells; KB-V1 MDR cells viability, CellTiter-Glo, 72 h; Potency, µM (titrated, usually from 46.1 µM), usual class: cytotoxic; 400,000 compounds, 3.4% hits; AID 1347076; further: nearly all actives have a fitted effect of over 60% in size
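KB-V1, DMEM (no phenol red) + 10% FBS; cpd pin-transferred, titration series; 72 h, 37 degrees C; CellTiter-Glo, luminescence. Data normalized, curve-fit.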
KB-3-1 tox – KB-3-1 parental cell cytotoxicity; KB-3-1 viability, CellTiter-Glo ATP luminescence, 72 h; Potency, µM (highest dose often 46.1 µM), hits mostly cytotoxic; 400,000 compounds, 1.4% hits; AID 1347075; further: nearly all actives have a fitted effect of over 60% in size
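Viability of parental KB-3-1 cells, measured by CellTiter-Glo luminescence, followed a 72 h incubation at 37 °C with pinned compounds in phenol-red-free DMEM containing 10% FBS.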
A number is an active result; [ ] = dose if it differs, or a comment. Shown are actives, neighbours in structure and some others; about 19% of the full set was active somewhere. The call rests on the fitted dose curve; in most records, active means well fitted curve in the direction sought with a large enough effect; inconclusive means small, poorly fitted or top-dose-only effect, or another doubt; inactive means no such curve, though single readings can be large; an effect the other way counts as inactive or inconclusive.

For COc1ccc(Cl)cc1C(=O)NNC(=O)CNC(=O)c1ccc(C)s1 the results were DT40 TDP1 no CPT inactive, HT1080 IDH1KD tx inactive, HT1080NT lethal inactive, TDP1 cell CPT inactive, KB-V1 MDR tox inactive and KB-3-1 tox inactive.
`CCC(C(=O)Nc1cc(Cl)c(OC)cc1OC)c1ccccc1` (centres undefined) gave DT40 TDP1 no CPT inconclusive, HT1080 IDH1KD tx inactive, HT1080NT lethal inactive, TDP1 cell CPT inconclusive, KB-V1 MDR tox inactive and KB-3-1 tox inactive.
Cc1ccc2c(c1)N(C(=O)CCC(=O)NCc1ccccn1)CC(C)O2 (centres undefined) was read as DT40 TDP1 no CPT inactive, HT1080 IDH1KD tx inactive, HT1080NT lethal inactive, TDP1 cell CPT inactive, KB-V1 MDR tox inactive and KB-3-1 tox inactive.
Screening COc1cccc(CN2C(=O)CN(C3CCCCC3)C(=O)C2c2ccc(OC)c(OC)c2)c1 (centres undefined) returned DT40 TDP1 no CPT inconclusive, TDP1 cell CPT inconclusive, KB-V1 MDR tox inactive and KB-3-1 tox inactive.
For Cn1c(=O)c2sccc2n2c(CCCC(=O)NC3CCCCC3)nnc12 the results were DT40 TDP1 no CPT inactive and TDP1 cell CPT inactive.
CCOC(=O)c1cc(-c2ccccc2)n(CCC(=O)Nc2cc(C)cc(C)c2)c1C was read as DT40 TDP1 no CPT 14.6µM and TDP1 cell CPT 14.6µM.
`CCNC(=O)C1CCCN(C(=O)c2cc(C)oc2C)CC1` (centres undefined) gave DT40 TDP1 no CPT inactive, HT1080 IDH1KD tx inactive, HT1080NT lethal inactive, TDP1 cell CPT inactive, KB-V1 MDR tox inactive and KB-3-1 tox inactive.
Screening Cc1noc(C)c1CSCC(=O)Nc1cc(C(F)(F)F)ccc1N1CCOCC1 returned DT40 TDP1 no CPT inactive, HT1080 IDH1KD tx inactive, HT1080NT lethal inactive, TDP1 cell CPT inactive, KB-V1 MDR tox 3.7µM and KB-3-1 tox inactive.
`CN1C[C@@H]2[C@@H]3C(=O)N(Cc4ccccc4)C(=O)[C@@H]3[C@](Cc3ccccc3)(C1=O)N2C(=O)c1ccc(C(C)(C)C)cc1` gave DT40 TDP1 no CPT 16µM, HT1080 IDH1KD tx inactive, HT1080NT lethal inconclusive, TDP1 cell CPT 16µM, KB-V1 MDR tox inconclusive and KB-3-1 tox inconclusive.
Screening O=C(Sc1ccc(Cl)cc1)c1cccc(Cn2cc(C(F)(F)F)ccc2=O)c1 returned DT40 TDP1 no CPT 16µM, HT1080 IDH1KD tx inactive, HT1080NT lethal inactive, TDP1 cell CPT 18µM, KB-V1 MDR tox inactive and KB-3-1 tox inactive.
Screening CN(Cc1ccccc1)S(=O)(=O)c1ccc(NC(=O)C2CCCCC2C(=O)O)cc1 (centres undefined) returned DT40 TDP1 no CPT inactive, HT1080 IDH1KD tx inactive, HT1080NT lethal inactive, TDP1 cell CPT inactive, KB-V1 MDR tox 21µM and KB-3-1 tox inactive.
For COc1ccc(N(CC(=O)Nc2cccc(N(C)S(C)(=O)=O)c2)S(=O)(=O)c2ccccc2)cc1Cl the results were DT40 TDP1 no CPT 21µM, HT1080 IDH1KD tx inactive, HT1080NT lethal inactive, TDP1 cell CPT 10µM, KB-V1 MDR tox inconclusive and KB-3-1 tox inconclusive.
For COC(=O)c1cc(-c2ccc(NC(C)=O)cc2)nc2ccccc12 the results were DT40 TDP1 no CPT inconclusive, HT1080 IDH1KD tx inactive, HT1080NT lethal inactive, TDP1 cell CPT inconclusive, KB-V1 MDR tox inactive and KB-3-1 tox inactive.
`COc1ccc(-c2cc(CNc3nc(NC(C)C)nc4cc(-c5ccccc5)sc34)on2)cc1` gave DT40 TDP1 no CPT 3.7µM, HT1080 IDH1KD tx 12µM, HT1080NT lethal 10µM, TDP1 cell CPT 4.1µM, KB-V1 MDR tox 21µM and KB-3-1 tox inconclusive.
CN(C)S(=O)(=O)c1ccc(C(=O)Nc2nnc(-c3ccc4c(c3)CCCC4)o2)cc1 was read as DT40 TDP1 no CPT 5.2µM, HT1080 IDH1KD tx inactive, HT1080NT lethal inactive, TDP1 cell CPT 2.9µM, KB-V1 MDR tox inactive and KB-3-1 tox inconclusive.
`CCOc1cccc(CN2CCC(n3cc(C(=O)N4CCCCC4)nn3)CC2)c1O` gave DT40 TDP1 no CPT inactive and TDP1 cell CPT inactive[9.04 µM].
